The target of assay [1] is Transcriptional activator Myb (Homo sapiens) (UniProt P10242). Kind of assay: ATG_Myb_CIS: Attagene CIS-FACTORIAL HepG2 Assay for human Myeloblastosis (Myb) Proto-Oncogene Transcription Factor (AID 2282986). The note with it: HepG2 Attagene CIS-FACTORIAL Myb reporter transcription; actives raise or lower the signal. In short, it runs like this:
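Endogenous transcription factor activity at a Myb-responsive cis element is reported in human liver HepG2 cells after 24 h chemical treatment. Reporter mRNA is detected by RT-PCR and capillary electrophoresis fluorescence, with DMSO as baseline.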

Assay [2] concerns the target Nuclear respiratory factor 1 (Homo sapiens) (UniProt Q16656). Kind of assay: ATG_NRF1_CIS: Attagene CIS-FACTORIAL HepG2 Assay for human Nuclear Respiratory Factor 1 (NRF1) Orphan Gene (AID 2282987). As to conditions: HepG2 NRF1 cis-element reporter, Attagene multiplex; actives raise or lower the signal. In short, it runs like this: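 Human hepatoma HepG2 cells carrying transfected promoter-regulated reporter units were incubated with test chemicals for 24 h. Reporter transcripts were measured by RT-PCR plus capillary electrophoresis, and endpoints derived by bidirectional fitting with DMSO as baseline.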

Assay [3] can be described thus: ATG_NFI_CIS: Attagene CIS-FACTORIAL HepG2 Assay for human Nuclear Factor I (NFI) (AID 2282989). The note with it: HepG2 cis-regulatory reporter, NFI response element transcription; actives raise or lower the signal. In short, it runs like this: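 HepG2, transient MRTU, 24 h exposure; RNA→cDNA→PCR→FAM label→HpaI→CE fluorescence. Bidirectional fit, DMSO = baseline.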

The target in assay [4] is Myc proto-oncogene protein (Homo sapiens) (UniProt P01106). Kind of assay: ATG_Myc_CIS: Attagene CIS-FACTORIAL HepG2 Assay for human Myelocytomatosis (Myc) Proto-Oncogene Transcription Factor (AID 2282990). The note with it: HepG2, Attagene cis-reporter transcription factor activity; actives raise or lower the signal. In short, it runs like this:
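Transiently transfected HepG2 cells bearing cis-promoter reporter units for endogenous transcription factors; 24 h exposure. Reporter mRNA measured by RT-PCR, 6-FAM primer extension, HpaI cut and capillary electrophoresis; bidirectional fit relative to DMSO.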

Assay [5] in a line: ATG_NF_kB_CIS: Attagene CIS-FACTORIAL HepG2 Assay for human Nuclear Factor Kappa B (NF-kB) (AID 2282991). The note with it: HepG2 Attagene cis-factorial NF-kB reporter mRNA; actives raise or lower the signal. In short, it runs like this:
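Multiplexed cis-reporter assay in transiently transfected HepG2. 24 h treatment; RNA isolated, RT-PCR, labelled fragments resolved by CE. DMSO baseline.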

The nature of assay [6]: ATG_NRF2_ARE_CIS: Attagene CIS-FACTORIAL HepG2 Assay for human Nuclear Factor Erythroid 2 Related Factor 2 (NFR2) response to Antioxidant Response Elements (ARE) (AID 2282992).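 On AC50: reporter mRNA level measured by RT-PCR and capillary electrophoresis fluorescence.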 The note with it: HepG2 Attagene ARE/NRF2 reporter, transcription factor activity; actives raise or lower the signal. A digest of the protocol:
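Endogenous transcription factor activity in human liver HepG2 cells is tracked via a cis-element-driven reporter within a multiplexed set. mRNA induction is read by RT-PCR and capillary electrophoresis after 24 h, with DMSO as baseline.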

The nature of assay [7]: ATG_Oct_MLP_CIS: Attagene CIS-FACTORIAL HepG2 Assay for human Octamer-Binding Transcription Factor (Oct) (AID 2282993). The note with it: HepG2 Attagene cis-factorial Oct reporter, mRNA; actives raise or lower the signal. A digest of the protocol: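 Multiplexed cis-reporter assay in human liver HepG2 cells, 24 h incubation. Reporter RNA amplified and labelled, then resolved by capillary electrophoresis; DMSO serves as negative control and baseline.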

A short description of assay [8]: BSK_3C_TissueFactor: BioMAP Diversity Plus: 3C Assay for Tissue Factor Biomarker Activity (AID 2282997). The note with it: BioMAP 3C HUVEC, tissue factor biomarker readout; actives raise or lower the signal. In short, it runs like this: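 In this endothelial system, HUVEC are treated for 24 h and Tissue Factor is assessed by ELISA, normalised to DMSO.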
The nature of assay [9]: BSK_3C_uPAR: BioMAP Diversity Plus: 3C Assay for Urokinase-type plasminogen activator receptor (uPAR) Biomarker Activity (AID 2282998). The note with it: BioMAP 3C HUVEC, uPAR biomarker ELISA; actives raise or lower the signal. A digest of the protocol:
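Dose primary human umbilical vein endothelial cells, incubate 24 h, measure cell-surface uPAR by ELISA, then fit the signal in both directions against the DMSO negative control.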

Assay [10] can be described thus: BSK_3C_VCAM1: BioMAP Diversity Plus: 3C Assay for Vascular cell adhesion molecule 1 (VCAM1) Biomarker Activity (AID 2282999). The note with it: BioMAP 3C HUVEC, VCAM1 ELISA, cytokine-stimulated; actives raise or lower the signal. In short, it runs like this:
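HUVEC primary cells, 24 h compound exposure; VCAM-1 by ELISA; gain/loss of signal fitted bidirectionally vs DMSO baseline.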
For orientation: In an ELISA, binding on a coated surface is turned into a signal by an enzyme label.

A short description of assay [11]: BSK_4H_Eotaxin3: BioMAP Diversity Plus: 4H Assay for Eotaxin 3 Biomarker Activity (AID 2283000).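 On outcome: CCL26 protein level quantified by ELISA in parallel with SRB cytotoxicity check.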 The note with it: primary human endothelial cells (HUVEC); actives raise or lower the signal. In short, it runs like this: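 ELISA quantitation of CCL26 (Eotaxin-3) protein from chemically dosed human vascular endothelial cells at 24 h; increases and decreases both scored relative to DMSO-treated baseline.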

Read-out in assay [12]: Intercellular Adhesion Molecule 1 (ICAM1), ICAM1 (gene 3383)
Kind of assay: BSK_3C_ICAM1: BioMAP Diversity Plus: 3C Assay for Intercellular Adhesion Molecule 1 (ICAM1) Biomarker Activity (AID 2283003). The note with it: primary human endothelial cells (HUVEC); actives raise or lower the signal. In short, it runs like this: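 ELISA readout of ICAM1 in human umbilical vein endothelial cells in the 3C system, taken 24 h post-dose. Gain or loss of signal versus DMSO was fitted in both directions, with SRB total-protein staining run in parallel.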

Assay [13] can be described thus: BSK_3C_Proliferation: Cell Proliferation Assessment in the BioMAP Diversity Plus: 3C Assay (AID 2283006).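 On AC50: potency may reflect either rise or fall in cell number versus DMSO.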 As to conditions: primary human endothelial cells (HUVEC). In short, it runs like this:
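Proliferation as total protein: sulforhodamine B (0.1%) stain of TCA-fixed subconfluent human umbilical vein endothelial cells, absorbance 560 nm, 48 h after dosing. Activity fitted in both directions against DMSO baseline.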

The target of assay [14] is Peroxisome proliferator-activated receptor gamma (Homo sapiens) (UniProt P37231). Kind of assay: ATG_PPARg_TRANS: Attagene TRANS-FACTORIAL HepG2 Assay for human Peroxisome Proliferator-activated Receptor-gamma (PPARg) (AID 2283007; active means hit-call score of the fitted dose curve at least 0.9, where 1 is the maximum). A digest of the protocol:
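Human hepatoma HepG2, transient MRTU transfection, 24 h treatment. mRNA reporter signal by RT-PCR plus capillary electrophoresis, fluorescence detection; fitted for increase over DMSO negative control.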

Assay [15] addresses Nuclear receptor subfamily 1 group I member 2 (Homo sapiens) (UniProt O75469). Kind of assay: ATG_PXR_TRANS: Attagene TRANS-FACTORIAL HepG2 Assay for human Pregnane X Receptor (PXR) (AID 2283008; active means hit-call score of the fitted dose curve at least 0.9, where 1 is the maximum). A digest of the protocol: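 HepG2 transfected (FuGene 6) with GAL4-UAS reporter units + PXR-Gal4 chimera; dosed 24 h. Total RNA → oligo(dT) RT → PCR → 6-FAM primer extension → HpaI cut → CE. Gain-of-signal vs DMSO.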

In assay [16] the target is human Peroxisome Proliferator-activated Receptor alpha (PPARa), PPARA (gene 5465) (UniProt Q07869). Kind of assay: ATG_PPARa_TRANS: Attagene TRANS-FACTORIAL HepG2 Assay for human Peroxisome Proliferator-activated Receptor alpha (PPARa) (AID 2283001; active means hit-call score of the fitted dose curve at least 0.9, where 1 is the maximum). In short, it runs like this: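 HepG2, transient MRTU transfection, 24 h treatment. RT-PCR → FAM labelling → capillary electrophoresis. Fit vs DMSO, positive direction.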

In assay [17] the target is human Peroxisome Proliferator-activated Receptor delta (PPARd), PPARD (gene 5467) (UniProt Q03181). Kind of assay: ATG_PPARd_TRANS: Attagene TRANS-FACTORIAL HepG2 Assay for human Peroxisome Proliferator-activated Receptor delta (PPARd) (AID 2283002; active means hit-call score of the fitted dose curve at least 0.9, where 1 is the maximum). In short, it runs like this:
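HepG2 cells transiently transfected with GAL4-UAS multiplexed reporter units driven by exogenous chimeric NR-GAL4 proteins; 24 h compound exposure. Reporter mRNA measured by RT-PCR, 6-FAM primer extension, HpaI digestion and capillary electrophoresis; gain of signal fitted relative to DMSO.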

Assay [18] addresses human Retinoic Acid Receptor gamma (RARg), RARG (gene 5916) (UniProt P13631). Kind of assay: ATG_RARg_TRANS: Attagene TRANS-FACTORIAL HepG2 Assay for human Retinoic Acid Receptor gamma (RARg) (AID 2283009; active means hit-call score of the fitted dose curve at least 0.9, where 1 is the maximum;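 on AC50: AC50 is for reporter induction above DMSO meaning RARg activation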). A digest of the protocol:
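Transactivation of exogenous RARg-Gal4 fusion measured as reporter transcript induction after 24 h in transfected HepG2 cells. RNA reverse-transcribed, amplified, fluorescently labeled and resolved by capillary electrophoresis; increase relative to DMSO.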

For assay [19], the target named is Retinoic acid receptor alpha (Homo sapiens) (UniProt P10276). Kind of assay: ATG_RARa_TRANS: Attagene TRANS-FACTORIAL HepG2 Assay for human Retinoic Acid Receptor alpha (RARa) (AID 2283005; active means hit-call score of the fitted dose curve at least 0.9, where 1 is the maximum). In short, it runs like this:
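HepG2 transiently transfected with multiplex GAL4-UAS reporter units including a human RARa–GAL4 chimera; 24 h compound exposure. Reporter mRNA quantified by RT-PCR, 6-FAM labeling and capillary electrophoresis; gain of signal versus DMSO.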

Results filed as inconclusive are left out. Active and inactive are the calls of the source. How the source made its calls, unless noted: active means hit-call score of the fitted dose curve at least 0.9, where 1 is the maximum; inactive means score below 0.9.

Sequence of Transcriptional activator Myb (Homo sapiens) (P10242 whole entry, looked up): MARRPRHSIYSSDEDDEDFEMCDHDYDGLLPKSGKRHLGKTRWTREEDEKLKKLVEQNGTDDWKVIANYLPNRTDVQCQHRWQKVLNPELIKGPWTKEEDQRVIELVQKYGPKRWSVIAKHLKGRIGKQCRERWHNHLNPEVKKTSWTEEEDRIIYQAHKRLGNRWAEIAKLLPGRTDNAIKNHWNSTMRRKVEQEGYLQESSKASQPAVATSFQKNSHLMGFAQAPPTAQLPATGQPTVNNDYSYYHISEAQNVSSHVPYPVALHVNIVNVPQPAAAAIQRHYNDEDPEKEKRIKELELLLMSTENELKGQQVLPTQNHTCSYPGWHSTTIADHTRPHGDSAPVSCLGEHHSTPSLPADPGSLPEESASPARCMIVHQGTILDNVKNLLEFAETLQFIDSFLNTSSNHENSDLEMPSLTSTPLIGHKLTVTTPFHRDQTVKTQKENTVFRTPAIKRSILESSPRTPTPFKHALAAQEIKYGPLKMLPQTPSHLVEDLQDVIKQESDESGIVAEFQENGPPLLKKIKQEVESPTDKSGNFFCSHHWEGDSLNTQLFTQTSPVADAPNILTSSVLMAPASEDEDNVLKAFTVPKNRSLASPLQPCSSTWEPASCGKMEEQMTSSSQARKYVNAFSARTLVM
Sequence of human Retinoic Acid Receptor gamma (RARg), RARG (gene 5916) (P13631 whole entry, looked up, the tested form may be a part): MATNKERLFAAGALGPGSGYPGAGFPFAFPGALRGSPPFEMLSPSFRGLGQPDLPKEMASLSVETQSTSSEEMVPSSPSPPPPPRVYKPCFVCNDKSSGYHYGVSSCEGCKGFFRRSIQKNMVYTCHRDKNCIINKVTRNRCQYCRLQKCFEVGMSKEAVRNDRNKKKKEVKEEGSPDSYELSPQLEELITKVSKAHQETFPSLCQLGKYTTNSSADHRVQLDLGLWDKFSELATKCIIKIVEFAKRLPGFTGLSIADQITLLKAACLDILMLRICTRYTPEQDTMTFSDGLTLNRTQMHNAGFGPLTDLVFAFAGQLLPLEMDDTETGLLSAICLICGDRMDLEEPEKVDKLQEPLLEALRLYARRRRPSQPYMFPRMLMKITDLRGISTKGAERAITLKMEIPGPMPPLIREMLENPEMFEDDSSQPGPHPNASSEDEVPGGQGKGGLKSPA
Sequence of Peroxisome proliferator-activated receptor gamma (Homo sapiens) (P37231 whole entry, looked up): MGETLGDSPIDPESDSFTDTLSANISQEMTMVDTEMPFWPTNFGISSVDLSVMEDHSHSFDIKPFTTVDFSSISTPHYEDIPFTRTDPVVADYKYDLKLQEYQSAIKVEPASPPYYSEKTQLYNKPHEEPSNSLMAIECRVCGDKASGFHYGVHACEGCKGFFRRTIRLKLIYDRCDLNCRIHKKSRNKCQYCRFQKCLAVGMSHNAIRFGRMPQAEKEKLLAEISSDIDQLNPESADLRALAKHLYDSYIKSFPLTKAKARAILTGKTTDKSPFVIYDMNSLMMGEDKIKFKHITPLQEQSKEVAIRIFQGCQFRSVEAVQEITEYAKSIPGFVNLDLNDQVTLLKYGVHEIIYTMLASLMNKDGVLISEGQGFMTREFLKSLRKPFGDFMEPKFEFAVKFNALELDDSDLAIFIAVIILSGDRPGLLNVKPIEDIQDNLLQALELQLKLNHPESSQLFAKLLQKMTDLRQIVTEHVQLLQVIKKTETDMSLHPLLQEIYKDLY
Sequence of human Peroxisome Proliferator-activated Receptor delta (PPARd), PPARD (gene 5467) (Q03181 whole entry, looked up, the tested form may be a part): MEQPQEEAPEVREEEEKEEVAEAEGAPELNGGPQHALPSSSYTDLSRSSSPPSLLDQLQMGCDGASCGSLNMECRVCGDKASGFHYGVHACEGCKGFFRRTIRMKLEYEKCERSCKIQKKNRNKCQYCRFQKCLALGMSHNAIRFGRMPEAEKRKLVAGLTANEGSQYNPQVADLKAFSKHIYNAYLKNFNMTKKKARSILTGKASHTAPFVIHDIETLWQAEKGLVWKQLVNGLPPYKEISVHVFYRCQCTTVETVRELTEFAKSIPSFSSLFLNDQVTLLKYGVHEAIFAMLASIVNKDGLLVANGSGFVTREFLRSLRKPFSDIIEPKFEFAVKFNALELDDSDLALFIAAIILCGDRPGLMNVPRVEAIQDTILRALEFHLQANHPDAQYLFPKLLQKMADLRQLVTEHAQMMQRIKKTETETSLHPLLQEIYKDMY
Sequence of Nuclear respiratory factor 1 (Homo sapiens) (Q16656 whole entry, looked up): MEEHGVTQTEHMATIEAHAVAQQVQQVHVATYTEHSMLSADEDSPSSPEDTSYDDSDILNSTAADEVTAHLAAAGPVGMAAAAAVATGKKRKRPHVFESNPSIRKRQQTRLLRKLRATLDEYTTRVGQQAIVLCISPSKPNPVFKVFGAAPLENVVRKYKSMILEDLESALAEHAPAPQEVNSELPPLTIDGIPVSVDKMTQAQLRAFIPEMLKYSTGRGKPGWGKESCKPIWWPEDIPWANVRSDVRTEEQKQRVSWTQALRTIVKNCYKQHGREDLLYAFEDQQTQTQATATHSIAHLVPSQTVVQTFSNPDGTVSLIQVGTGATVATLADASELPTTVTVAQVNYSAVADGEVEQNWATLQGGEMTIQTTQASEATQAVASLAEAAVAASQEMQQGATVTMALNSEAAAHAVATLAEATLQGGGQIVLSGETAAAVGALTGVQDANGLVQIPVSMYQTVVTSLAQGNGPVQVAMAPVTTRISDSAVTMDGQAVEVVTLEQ
Sequence of human Peroxisome Proliferator-activated Receptor alpha (PPARa), PPARA (gene 5465) (Q07869 whole entry, looked up): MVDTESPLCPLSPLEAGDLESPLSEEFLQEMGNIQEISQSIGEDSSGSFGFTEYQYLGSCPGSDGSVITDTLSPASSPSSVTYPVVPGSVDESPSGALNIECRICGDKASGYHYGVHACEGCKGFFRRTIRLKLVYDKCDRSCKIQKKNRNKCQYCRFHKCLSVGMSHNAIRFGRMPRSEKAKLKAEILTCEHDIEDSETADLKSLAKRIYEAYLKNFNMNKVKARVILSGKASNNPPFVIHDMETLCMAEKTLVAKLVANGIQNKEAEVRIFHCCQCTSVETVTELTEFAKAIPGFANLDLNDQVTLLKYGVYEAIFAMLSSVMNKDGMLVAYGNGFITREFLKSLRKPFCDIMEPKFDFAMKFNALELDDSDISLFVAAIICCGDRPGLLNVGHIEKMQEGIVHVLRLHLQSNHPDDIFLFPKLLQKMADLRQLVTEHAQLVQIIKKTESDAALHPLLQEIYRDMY
Sequence of Nuclear receptor subfamily 1 group I member 2 (Homo sapiens) (O75469 whole entry, looked up, the tested form may be a part): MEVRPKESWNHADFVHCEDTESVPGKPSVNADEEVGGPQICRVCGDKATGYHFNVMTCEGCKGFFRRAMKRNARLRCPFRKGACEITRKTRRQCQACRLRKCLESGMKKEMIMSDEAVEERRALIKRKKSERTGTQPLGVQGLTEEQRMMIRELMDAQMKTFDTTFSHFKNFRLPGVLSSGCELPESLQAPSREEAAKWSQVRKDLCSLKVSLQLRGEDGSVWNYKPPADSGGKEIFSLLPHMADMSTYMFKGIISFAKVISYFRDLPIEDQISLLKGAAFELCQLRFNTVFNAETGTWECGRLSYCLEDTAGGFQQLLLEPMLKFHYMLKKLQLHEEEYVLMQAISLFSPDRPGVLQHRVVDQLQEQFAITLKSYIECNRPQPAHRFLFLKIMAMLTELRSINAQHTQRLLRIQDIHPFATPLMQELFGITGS
Sequence of Myc proto-oncogene protein (Homo sapiens) (P01106 whole entry, looked up): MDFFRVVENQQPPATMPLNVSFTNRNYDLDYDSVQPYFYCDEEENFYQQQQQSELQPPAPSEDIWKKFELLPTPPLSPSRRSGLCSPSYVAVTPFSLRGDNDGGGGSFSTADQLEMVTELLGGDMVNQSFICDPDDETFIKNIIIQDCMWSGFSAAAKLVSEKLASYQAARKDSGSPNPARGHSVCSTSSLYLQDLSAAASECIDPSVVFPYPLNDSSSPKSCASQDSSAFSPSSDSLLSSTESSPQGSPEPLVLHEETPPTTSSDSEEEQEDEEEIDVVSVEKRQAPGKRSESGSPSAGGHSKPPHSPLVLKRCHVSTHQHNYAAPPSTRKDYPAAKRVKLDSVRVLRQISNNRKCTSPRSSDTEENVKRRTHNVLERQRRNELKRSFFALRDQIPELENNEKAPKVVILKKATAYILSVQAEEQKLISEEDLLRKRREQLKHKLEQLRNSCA
Sequence of Retinoic acid receptor alpha (Homo sapiens) (P10276 whole entry, looked up, the tested form may be a part): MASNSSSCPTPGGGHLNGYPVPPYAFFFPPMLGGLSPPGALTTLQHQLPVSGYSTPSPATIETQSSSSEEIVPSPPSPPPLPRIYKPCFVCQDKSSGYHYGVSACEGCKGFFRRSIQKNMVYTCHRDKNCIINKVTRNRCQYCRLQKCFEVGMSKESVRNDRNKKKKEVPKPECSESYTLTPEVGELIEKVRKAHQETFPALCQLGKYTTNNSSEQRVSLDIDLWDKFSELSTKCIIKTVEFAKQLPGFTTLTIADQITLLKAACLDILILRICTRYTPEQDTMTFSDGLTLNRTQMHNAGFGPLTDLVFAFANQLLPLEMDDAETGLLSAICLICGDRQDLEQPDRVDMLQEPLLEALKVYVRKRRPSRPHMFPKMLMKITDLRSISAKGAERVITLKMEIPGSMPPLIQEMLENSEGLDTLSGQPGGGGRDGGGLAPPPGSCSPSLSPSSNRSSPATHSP

For orientation: AC50 means the midpoint of the concentration-response curve, whichever way the signal moves. Turning to `CCCCC(CC)COP(=O)(Oc1ccccc1)Oc1ccccc1` (stereo not drawn), the half-maximal activity concentration (AC50) in [1] was 143 µM (active); in [2] it was 173 µM (active); in assay [3] it was 158 µM (active); in assay [4] it was 143 µM (active); in [5], 159 µM (active); in assay [6], 12.2 µM (active). For the same molecule, the AC50 is 87.1 µM (active) in [7]; 9.63 µM (active) in [8]; 12.1 µM (active) in assay [9]; 20 µM (active) in assay [10]; 20 µM (active) in [11]; 7.38 µM (active) in assay [13]. The AC50 in assay [14] was 5.22 µM (active); in assay [15], 0.296 µM (active). In addition, in [12], the outcome was inactive.

On to `CC(C)CBr`, for which the result in assay [1], in [2], in assay [3], in assay [4], in [5] and in assay [6] was inactive. The molecule was called inactive in [7], in [16], in assay [17], in assay [14] and in assay [18].

Consider `CCOP(=S)(OCC)SCSCC`, for which the call in assay [1], in assay [2], in assay [3], in [4], in assay [5] and in [7] was inactive. The outcome in [8], in [9], in assay [10], in assay [11], in assay [12] and in assay [13] was inactive. Besides, the outcome in [14] was inactive. The AC50 in assay [6] is 73 µM (active); in assay [15], 9.51 µM (active).

Consider `c1cc2c3c(cccc3c1)CC2`, for which the call in [1], in [2], in assay [3], in [4], in assay [5] and in assay [6] was inactive. Also, the molecule was classed as inactive in [7], in assay [8], in [9], in assay [10], in assay [11] and in [16]. Also, the outcome in assay [12], in assay [19], in [13], in assay [14], in assay [15] and in assay [18] was inactive.

Turning to `ClC(Cl)=C(c1ccc(Cl)cc1)c1ccccc1Cl`, the molecule was called inactive in [1], in assay [2], in assay [4], in [5], in assay [16] and in [17]. In addition, the result in [14] was inactive. Further, the AC50 in assay [3] is 181 µM (active); in assay [6], 35.3 µM (active); in assay [7], 100 µM (active); in assay [8] it was 20 µM (active); in assay [9], 10.5 µM (active); in assay [10], 10.7 µM (active). In addition, the AC50 is 6 µM (active) in assay [11], 28.7 µM (active) in assay [12], 11.7 µM (active) in assay [13] and 2.27 µM (active) in [15].

`Cc1c([N+](=O)[O-])cc2c(c1[N+](=O)[O-])C(C)(C)CC2(C)C`: the outcome in [1], in assay [2], in assay [3], in [6], in assay [7] and in assay [10] was inactive. Moreover, the call in assay [17], in assay [12], in assay [19] and in assay [14] was inactive. The AC50 in assay [4] is 3.03 µM (active); in [8], 3.62 µM (active); in assay [9] it was 0.87 µM (active); in assay [11] it was 2.15 µM (active); in [13], 2.4 µM (active); in assay [15], 0.862 µM (active). Further, the AC50 in assay [18] is 2.08 µM (active).
